Ten molecules from ChEMBL document CHEMBL1157539, “Thousands of chemical starting points for antimalarial lead identification” (Nature, 2010) can be followed below.

Common to all, as to format: functional
The subject of test [1] is Plasmodium falciparum. The test is described as follows: GSK_TCMDC: Inhibition of Plasmodium falciparum 3D7 in whole red blood cells, using parasite LDH activity as an index of growth. Test compounds present at 2uM.
Test [2] deals with Plasmodium falciparum. The test is described as follows: GSK_TCMDC: Inhibition of Plasmodium falciparum Dd2 in whole red blood cells, using parasite LDH activity as an index of growth. Test compounds present at 2uM.
A further test has as its system HepG2. As to the kind of experiment: GSK_TCMDC: Percent inhibition of human HepG2 cell line. Test compounds present at 10uM.

`CCOc1ccc2[nH]c(-c3ccccc3)cc(=NN=Cc3ccncc3)c2c1`: the Inhibition in the test with Plasmodium falciparum [1] was determined as 100%; in the test on Plasmodium falciparum [2], 100%; in the test on HepG2 it was 19%.
For `CC1(C)N=C(N)N=C(N)N1c1ccc(Oc2ccccc2)cc1.Cl`, the figures for the Inhibition in the test on Plasmodium falciparum [1], in the test with Plasmodium falciparum [2] and in the test with HepG2 were 98%, 3% and 13%, respectively.
With `O=C(/C=C/c1ccc([N+](=O)[O-])cc1)N1CCC(CCN2CCC(c3c[nH]c4ccccc34)CC2)CC1`, the Inhibition was determined as 100% in the test with Plasmodium falciparum [1], 48% with Plasmodium falciparum [2] and 60% in the test with HepG2.
Regarding `CC(C)(C)c1ccc2[nH]c(-c3ccc(C(=O)NC4CCN(Cc5ccccc5)CC4)s3)nc2c1`, the Inhibition in the test with Plasmodium falciparum [1] worked out at 91%; in the test with Plasmodium falciparum [2], 42%; in the test with HepG2, 24%.
On to `Cc1ccc(NC(=O)c2ccc3ncccc3c2)cc1OC1CCN(Cc2ccc(F)cc2)CC1.O=C(O)C(F)(F)F`, for which the Inhibition in the test on Plasmodium falciparum [1] turned out to be 91%; in the test with Plasmodium falciparum [2], 22%; in the test on HepG2, 6%.
Consider `CCN(CCCN1CCCCC1)c1cc(C)nc(Nc2ccc(C)cc2C)n1.O=C(O)C(F)(F)F`, for which the Inhibition with Plasmodium falciparum [1] is 91%; in the test with Plasmodium falciparum [2], 35%; in the test on HepG2, 33%.
The matching figures for `O=C(/C=C/c1ccc(Cl)c(Cl)c1)NCCCCCN1CCC(NC(=O)Nc2ccc(Cl)cc2Cl)CC1`: 91%, 33% and 96%.
The matching figures for `CN1c2ccc([N+](=O)[O-])cc2C(C)(C)C12C=Cc1cc(Br)cc([N+](=O)[O-])c1O2` (stereo not given): 100%, 99% and 0%.
With `O=C(Nc1cccc(C(F)(F)F)c1)Nc1ccc(Cl)c(Cl)c1`, the Inhibition in the test on Plasmodium falciparum [1] was found to be 100%; in the test with Plasmodium falciparum [2], 100%; with HepG2, 5%.
Consider `Cc1noc(C)c1-c1ccc2c(Nc3ccccc3C(C)(C)C)c(C(=O)NCc3ccccc3)cnc2c1.Cl`, for which the Inhibition in the test on Plasmodium falciparum [1] is on record as 99%; in the test on Plasmodium falciparum [2], 89%; in the test on HepG2 it was 20%.
